ChEMBL document CHEMBL3988442, “University of Dundee, Small-Polar-MMV Screening Library” (2021)
For some assays here: Entries with a potency or affinity are not part of this list.

What was measured:
Parameters in all cases: scale not given: direction of the effect not stated beside the values
[1] = molecular target: Protein translocase subunit SecA (Escherichia coli (strain K12)) (UniProt P10408); assay: Assay to Identify E. coli SecA ATPase Inhibitors; type: functional; details: 30 µM
[2] = molecular target: T1, Ubiquitin-activating enzyme e1, putative (Leishmania donovani (strain BPK282A1)) (UniProt E9BSI1); assay: Leishmania donovani Ubiquitin Activating Enzyme (LdE1); type: functional; details: 30 µM
T1 sequence (whole entry): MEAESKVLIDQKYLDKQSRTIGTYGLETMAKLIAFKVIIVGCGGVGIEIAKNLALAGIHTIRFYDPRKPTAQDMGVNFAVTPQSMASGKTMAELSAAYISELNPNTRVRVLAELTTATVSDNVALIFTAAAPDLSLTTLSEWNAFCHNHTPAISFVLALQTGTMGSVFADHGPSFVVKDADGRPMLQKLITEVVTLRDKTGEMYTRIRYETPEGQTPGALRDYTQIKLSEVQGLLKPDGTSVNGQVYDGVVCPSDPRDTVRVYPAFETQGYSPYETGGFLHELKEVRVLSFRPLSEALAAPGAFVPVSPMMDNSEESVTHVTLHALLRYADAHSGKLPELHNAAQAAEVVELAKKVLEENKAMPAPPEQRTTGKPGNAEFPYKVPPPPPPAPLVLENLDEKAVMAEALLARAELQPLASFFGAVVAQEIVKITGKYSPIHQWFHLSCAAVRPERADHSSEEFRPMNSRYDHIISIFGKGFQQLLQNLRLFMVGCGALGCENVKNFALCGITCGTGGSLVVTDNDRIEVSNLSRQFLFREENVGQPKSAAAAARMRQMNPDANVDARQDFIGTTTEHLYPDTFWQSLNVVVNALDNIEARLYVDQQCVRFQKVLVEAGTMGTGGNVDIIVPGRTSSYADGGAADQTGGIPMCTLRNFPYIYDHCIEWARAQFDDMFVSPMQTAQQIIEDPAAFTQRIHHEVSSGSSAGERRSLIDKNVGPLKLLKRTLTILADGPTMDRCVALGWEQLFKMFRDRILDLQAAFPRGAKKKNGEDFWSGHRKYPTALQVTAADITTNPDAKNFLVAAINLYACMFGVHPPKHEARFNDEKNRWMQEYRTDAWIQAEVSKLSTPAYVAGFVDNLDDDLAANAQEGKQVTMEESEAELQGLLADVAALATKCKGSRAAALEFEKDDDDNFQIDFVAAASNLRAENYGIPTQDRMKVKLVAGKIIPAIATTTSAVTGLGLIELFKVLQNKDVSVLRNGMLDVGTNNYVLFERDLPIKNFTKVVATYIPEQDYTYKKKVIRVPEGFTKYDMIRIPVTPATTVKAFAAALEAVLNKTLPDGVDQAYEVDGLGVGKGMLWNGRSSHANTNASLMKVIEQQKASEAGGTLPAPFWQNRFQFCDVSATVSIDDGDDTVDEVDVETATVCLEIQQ

[3] = molecular target: AMP-activated protein kinase, AMPK (Homo sapiens) (UniProt P54646+O43741+P54619+Q9UGJ0+Q9Y478+Q13131+Q9UGI9); assay: AMP-dependent Kinase enzyme assay. An in vitro enzyme assay that detects ADP turnover that is directly proportional to AMPK activity. This uses naive AMPK that is activated during the assay with MK-8722; type: functional; details: 30 µM
[4] = molecular target: Sialic acid-binding Ig-like lectin 9 (Homo sapiens) (UniProt Q9Y336); assay: Hs-Siglec9 ALPHAscreen SOP 20170721; details: 10 µM
Sequence of Sialic acid-binding Ig-like lectin 9 (Homo sapiens) (Q9Y336 whole entry): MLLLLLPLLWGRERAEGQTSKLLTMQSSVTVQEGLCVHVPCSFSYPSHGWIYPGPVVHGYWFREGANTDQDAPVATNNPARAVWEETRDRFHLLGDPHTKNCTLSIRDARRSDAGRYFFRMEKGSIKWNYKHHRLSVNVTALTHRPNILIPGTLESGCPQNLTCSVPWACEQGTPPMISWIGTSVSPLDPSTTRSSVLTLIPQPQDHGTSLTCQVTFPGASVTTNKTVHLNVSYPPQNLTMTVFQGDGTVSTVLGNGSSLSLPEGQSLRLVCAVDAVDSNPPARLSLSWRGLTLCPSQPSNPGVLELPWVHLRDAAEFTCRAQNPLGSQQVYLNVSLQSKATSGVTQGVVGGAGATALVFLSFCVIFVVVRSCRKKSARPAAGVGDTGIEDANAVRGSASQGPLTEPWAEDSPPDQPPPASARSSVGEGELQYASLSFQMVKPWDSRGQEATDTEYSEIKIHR

Trypanosoma cruzi = assay: Trypanosoma cruzi phosphomannomutase and mannose-1-phosphate guanylyltransferase assay; type: functional; details: 10 µM
[5] = molecular target: T2, Arginase-2, mitochondrial (Homo sapiens) (UniProt P78540); assay: in vitro enzyme assay to detect the production of urea directly proportional to the activity of Arginase II; type: functional; details: 33.3 µM; further: in the data most compounds retested in dose-response had high values
T2 sequence (whole entry): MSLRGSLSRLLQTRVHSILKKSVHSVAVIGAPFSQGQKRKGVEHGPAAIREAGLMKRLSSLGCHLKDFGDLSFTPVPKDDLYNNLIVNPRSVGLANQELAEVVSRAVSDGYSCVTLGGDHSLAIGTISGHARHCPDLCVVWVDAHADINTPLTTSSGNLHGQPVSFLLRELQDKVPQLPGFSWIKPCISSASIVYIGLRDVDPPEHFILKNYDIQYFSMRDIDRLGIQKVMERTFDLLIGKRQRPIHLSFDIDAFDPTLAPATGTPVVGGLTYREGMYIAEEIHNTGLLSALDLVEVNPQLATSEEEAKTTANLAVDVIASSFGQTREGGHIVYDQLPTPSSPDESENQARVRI

[6] = molecular target: T3, Proteasome subunit beta (Trypanosoma cruzi) (UniProt O96673); assay: Trypanosoma cruzi proteasome chymotrypsin-like activity (TcProtChymo) assay.; further: in the data most compounds retested in dose-response had high values; type: functional; details: 9.37 µM
T3 sequence (whole entry): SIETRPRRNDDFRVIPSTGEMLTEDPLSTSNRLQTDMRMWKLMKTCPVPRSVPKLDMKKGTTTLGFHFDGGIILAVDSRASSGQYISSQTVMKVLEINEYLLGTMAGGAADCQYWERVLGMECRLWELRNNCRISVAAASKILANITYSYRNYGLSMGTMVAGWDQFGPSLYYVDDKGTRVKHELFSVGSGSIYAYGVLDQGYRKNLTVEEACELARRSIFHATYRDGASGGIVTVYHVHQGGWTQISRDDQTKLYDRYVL

Homo sapiens = species on record: Homo sapiens; assay: To identify inhibition of the IFN signalling (Jak-Stat) pathway via expression of an eGFP reporter gene under the control of an IFN-stimulated response element (ISRE) containing MxA promoter.; type: functional; details: 30 µM
[7] = molecular target: T4, Tyrosyl-tRNA synthetase, putative (Trypanosoma cruzi (strain CL Brener)) (UniProt Q4DSP6); assay: Trypanosoma cruzi tyrosyl tRNA synthetase (TcYRS) _High Tyrosine SOP; type: functional; details: 30 µM; further: in the data most compounds retested in dose-response had high values
T4 sequence (whole entry): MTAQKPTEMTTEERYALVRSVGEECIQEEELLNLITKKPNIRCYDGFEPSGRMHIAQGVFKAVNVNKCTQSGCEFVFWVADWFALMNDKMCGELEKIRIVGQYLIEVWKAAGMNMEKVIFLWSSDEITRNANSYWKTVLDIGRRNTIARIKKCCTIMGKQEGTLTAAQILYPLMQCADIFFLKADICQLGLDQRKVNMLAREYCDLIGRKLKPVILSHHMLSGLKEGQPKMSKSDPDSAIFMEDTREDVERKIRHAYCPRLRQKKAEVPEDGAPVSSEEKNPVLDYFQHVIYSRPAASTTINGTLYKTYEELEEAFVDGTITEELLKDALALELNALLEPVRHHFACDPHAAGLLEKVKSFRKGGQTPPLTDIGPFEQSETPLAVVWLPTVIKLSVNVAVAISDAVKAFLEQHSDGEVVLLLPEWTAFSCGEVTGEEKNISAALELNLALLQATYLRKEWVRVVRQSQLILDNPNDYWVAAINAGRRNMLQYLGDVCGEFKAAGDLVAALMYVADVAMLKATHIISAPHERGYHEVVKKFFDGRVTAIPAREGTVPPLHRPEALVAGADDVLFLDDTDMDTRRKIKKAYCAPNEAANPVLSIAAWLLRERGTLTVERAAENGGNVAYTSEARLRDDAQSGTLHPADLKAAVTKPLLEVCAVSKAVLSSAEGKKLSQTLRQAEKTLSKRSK

[8] = molecular target: T4, Tyrosyl-tRNA synthetase, putative (Trypanosoma cruzi (strain CL Brener)); assay: Trypanosoma cruzi tyrosyl tRNA synthetase (TcYRS) SOP; type: functional; details: 30 µM
[9] = molecular target: Chromo domain-containing protein 1 (Saccharomyces cerevisiae (strain ATCC 204508 / S288c) (Baker's yeast)) (UniProt P32657); assay: ScCHD-1 Enzyme Inhibition Assay; type: functional; details: 30 µM; further: in the data most compounds retested in dose-response had high values
Sequence of Chromo domain-containing protein 1 (Saccharomyces cerevisiae (strain ATCC 204508 / S288c) (Baker's yeast)) (P32657 whole entry, the tested form may be a part): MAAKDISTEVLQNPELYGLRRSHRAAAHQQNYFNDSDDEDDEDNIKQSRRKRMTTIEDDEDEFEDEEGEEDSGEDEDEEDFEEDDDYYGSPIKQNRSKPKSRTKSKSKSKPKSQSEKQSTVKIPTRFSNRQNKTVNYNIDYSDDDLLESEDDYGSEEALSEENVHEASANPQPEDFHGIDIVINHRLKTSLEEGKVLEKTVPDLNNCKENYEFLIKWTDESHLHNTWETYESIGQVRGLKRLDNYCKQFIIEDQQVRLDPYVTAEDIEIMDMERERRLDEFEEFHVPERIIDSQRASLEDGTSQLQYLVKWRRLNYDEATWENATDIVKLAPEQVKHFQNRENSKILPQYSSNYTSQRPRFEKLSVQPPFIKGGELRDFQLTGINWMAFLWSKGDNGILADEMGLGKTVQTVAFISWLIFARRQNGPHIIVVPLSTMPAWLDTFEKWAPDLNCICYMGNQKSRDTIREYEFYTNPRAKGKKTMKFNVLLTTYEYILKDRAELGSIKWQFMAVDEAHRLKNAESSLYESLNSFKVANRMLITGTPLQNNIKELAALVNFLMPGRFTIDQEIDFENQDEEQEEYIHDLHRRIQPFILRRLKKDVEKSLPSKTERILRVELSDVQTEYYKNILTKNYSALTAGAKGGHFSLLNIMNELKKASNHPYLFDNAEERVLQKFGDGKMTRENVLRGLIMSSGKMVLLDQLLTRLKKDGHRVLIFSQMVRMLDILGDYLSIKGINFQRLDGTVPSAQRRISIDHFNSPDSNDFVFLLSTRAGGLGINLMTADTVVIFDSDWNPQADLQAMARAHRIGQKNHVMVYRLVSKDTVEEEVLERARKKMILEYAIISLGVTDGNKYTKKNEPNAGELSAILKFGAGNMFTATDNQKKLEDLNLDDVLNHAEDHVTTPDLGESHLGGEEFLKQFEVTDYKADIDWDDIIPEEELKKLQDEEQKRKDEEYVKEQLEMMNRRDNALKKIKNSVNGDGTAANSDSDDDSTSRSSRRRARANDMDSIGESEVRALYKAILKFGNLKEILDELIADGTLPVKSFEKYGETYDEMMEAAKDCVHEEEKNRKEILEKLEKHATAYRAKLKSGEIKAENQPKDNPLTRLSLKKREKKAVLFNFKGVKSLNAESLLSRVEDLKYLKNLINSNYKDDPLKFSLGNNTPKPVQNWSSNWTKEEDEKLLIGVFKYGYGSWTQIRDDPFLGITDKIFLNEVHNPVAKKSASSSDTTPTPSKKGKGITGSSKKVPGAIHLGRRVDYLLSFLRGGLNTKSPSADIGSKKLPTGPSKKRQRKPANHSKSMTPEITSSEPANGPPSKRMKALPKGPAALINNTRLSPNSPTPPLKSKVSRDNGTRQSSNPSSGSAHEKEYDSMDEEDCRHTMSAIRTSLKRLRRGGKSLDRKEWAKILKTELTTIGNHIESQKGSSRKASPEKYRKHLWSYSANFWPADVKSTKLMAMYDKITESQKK

Sequence of Protein translocase subunit SecA (Escherichia coli (strain K12)) (P10408 whole entry): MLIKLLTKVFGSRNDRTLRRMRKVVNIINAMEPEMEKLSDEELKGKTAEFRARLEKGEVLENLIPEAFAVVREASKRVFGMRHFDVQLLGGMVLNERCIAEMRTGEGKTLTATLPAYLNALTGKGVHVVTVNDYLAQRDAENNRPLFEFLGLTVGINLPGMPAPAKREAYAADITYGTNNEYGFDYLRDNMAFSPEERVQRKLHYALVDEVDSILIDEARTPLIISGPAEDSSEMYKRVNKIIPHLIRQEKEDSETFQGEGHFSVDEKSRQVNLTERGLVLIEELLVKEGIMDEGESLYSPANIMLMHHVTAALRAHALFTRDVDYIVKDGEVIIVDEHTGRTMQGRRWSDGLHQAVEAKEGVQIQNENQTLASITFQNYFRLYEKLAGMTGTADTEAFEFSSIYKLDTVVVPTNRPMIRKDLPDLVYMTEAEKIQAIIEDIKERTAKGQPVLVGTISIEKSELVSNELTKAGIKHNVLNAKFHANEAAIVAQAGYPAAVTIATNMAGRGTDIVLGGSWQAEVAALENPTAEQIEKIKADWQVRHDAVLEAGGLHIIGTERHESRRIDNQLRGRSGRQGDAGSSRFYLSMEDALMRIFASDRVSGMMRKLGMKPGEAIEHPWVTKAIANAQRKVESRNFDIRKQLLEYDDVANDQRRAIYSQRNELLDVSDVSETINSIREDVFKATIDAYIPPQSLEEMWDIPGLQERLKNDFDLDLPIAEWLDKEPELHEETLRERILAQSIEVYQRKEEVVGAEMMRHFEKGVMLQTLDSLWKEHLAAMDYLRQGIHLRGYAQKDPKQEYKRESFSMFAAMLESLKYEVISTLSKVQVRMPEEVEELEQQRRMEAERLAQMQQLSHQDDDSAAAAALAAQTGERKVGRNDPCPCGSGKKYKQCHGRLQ

| SMILES | Percent Effect [1] | Percent Effect [2] | Percent Effect [3] | Percent Effect [4] | Percent Effect (Trypanosoma cruzi) | Percent Effect [5] | Percent Effect [6] | Percent Effect (Homo sapiens) | Percent Effect [7] | Percent Effect [8] | Percent Effect [9] |
| --- | --- | --- | --- | --- | --- | --- | --- | --- | --- | --- | --- |
| CCc1cc(NCc2ccccc2CN2CCCC2)n2ncnc2n1 | -5.91% | 0% | -0.284% | -9.79% | -4.38% | 5.92% | 17.4% | -22.7% | 3.19% | -2.6% | -5.77% |
| O=C(NCCN1CCCc2ccccc21)c1scnc1Cl | -4.96% | 2.63% | 0.379% | -2.42% | 2.52% | -0.719% | 2.96% | -9.38% | 7.39% | 1.24% | 3.5% |
| CNC(=O)c1cc2c(nc1N(C)C)CCN(S(=O)(=O)C1CC1)CC2 | -2.36% | 10.4% | -2.46% | -6.22% | -10.8% | 9.68% | 8.7% | 0.586% | -3.17% | -3.85% | -7.64% |
| Cc1ccc(C(=O)N2CCN(C(=O)Nc3ccccn3)CC2)o1 | -7.04% | -2.6% | 9.04% | -0.542% | -5.58% | 2.32% | 9.13% | 11% | 0% | -4.71% | -16.4% |
| Cc1nc(N2CCCC2)nc2c1CCN(Cc1ccco1)CC2 | -1.94% | 10.7% | 8.01% | 0.178% | 0% | -45.3% | 20.7% | -2.8% | 3.12% | 12.5% | -9.82% |
| CN(Cc1ccc(F)cc1)CC1(O)CCCN(CC(C)(C)C)C1=O (configuration not stated) | -5.95% | -1.39% | -3.53% | -2.57% | 3.79% | 3.09% | -3.16% | 1.55% | -7.37% | -2.56% | 0.558% |
| CC1c2ncc(Cn3cncn3)n2CCN1C1CCOCC1 (configuration not stated) | -4.22% | -2.67% | -5.46% | -3.4% | -4.83% | -54.3% | 9.91% | 2.92% | 2.08% | -12.5% | -5.31% |
| CCc1nc(CN2CCCC(NCc3ncc(C(C)(C)C)o3)C2)no1 (configuration not stated) | -1.05% | 18.2% | 2.6% | -6.25% | 1.27% | 1.05% | 22.6% | -1.65% | 12.4% | 35.3% | -24.7% |
| CC(=O)N1CCCC1c1ccc(-c2c(C)noc2C)cn1 (configuration not stated) | 0.953% | -4.05% | 8.36% | 2.83% | -3.56% | 6.26% | 4.52% | 5.24% | -1.07% | -3.9% | 3.24% |
| Cc1cnn(CC2CN(Cc3cccc(OCC(N)=O)c3)CCO2)c1 (configuration not stated) | -3.33% | -5.2% | 0.653% | 4.26% | -7.3% | 5.34% | -2.53% | 23.4% | 3.88% | -2.44% | 1.45% |
| Cc1ccc(-c2nc(CNC3CCc4ncnn4C3)co2)c(C)c1 (configuration not stated) | -7.34% | -41.6% | -3.33% | 17.9% | 6.18% | 0% | 7.09% | 9.71% | 10.7% | 19.5% | 80.3% |
| c1ccc(-c2noc(CN3CCc4cncnc4C3)n2)nc1 | -3.61% | 10.5% | -27.7% | 10.3% | 8.65% | 1.92% | 9.02% | -4.25% | 13.2% | 12.2% | -10.6% |
| O=C(Nc1cc(F)ccc1OCC1CCCO1)N1CCCC1 (configuration not stated) | -0.769% | 2.6% | -5.42% | 10.4% | 6.55% | 3.56% | -2.37% | -1.89% | 2.91% | 14.6% | -5.42% |
| COC(=O)N1CCCC(C(=O)NCc2cc3cccc(OC)c3o2)C1 (configuration not stated) | -4.05% | 7.59% | 3.35% | 19.5% | -2.36% | 2.28% | -2.54% | -18.3% | 3.45% | 8.86% | -3.44% |
| O=C(NC1CCC1)[C@@H]1C[C@@H]2CCN(Cc3cccs3)C[C@@H]2O1 | -2.68% | -2.67% | 10.9% | -2.43% | -0.197% | 2.56% | 7.67% | 28.3% | 3.19% | 11.5% | -2.54% |
| O=C(c1cc(F)ccc1F)C1CCN(C(=O)c2cccnc2O)CC1 | -5.29% | 7.79% | 3.43% | 13.6% | 2.06% | 0.21% | 3.8% | -28.1% | 1.91% | 9.41% | -12.7% |
| O=C(NCc1cccc2cccnc12)N1CCC(n2cncn2)CC1 | -2.83% | 6.33% | 9.77% | 5.48% | -5.03% | 2.37% | -0.515% | 12.1% | 9.38% | 7.59% | -4.9% |
| c1cnn(CC2CN(c3ncnc4ccsc34)CCO2)c1 (configuration not stated) | -5.02% | 2.7% | 14.2% | -3.02% | -4.69% | 0.833% | 19.5% | 69.8% | 4.95% | 11% | 0.323% |
| CCOc1cc(F)ccc1NS(=O)(=O)c1cc(C)c(C(=O)O)s1 | -9.09% | 8.11% | -10.6% | 28.9% | 4.59% | 0.248% | 8.15% | -8.12% | -5.38% | -1.24% | -11.4% |
| CCc1noc(C2CCCCN2C(=O)c2ccoc2C)n1 (configuration not stated) | -3.77% | 4% | -0.569% | 3.61% | -7.47% | -4.05% | 13.9% | -6.22% | 1.06% | 5.13% | -6.62% |
| Cc1ccc(-c2cc(N)c(=O)n(CC(=O)NC3CCCCC3)n2)s1 | -4.68% | 6.76% | 14.2% | 4.48% | -4.74% | 4.41% | 8.42% | 15.6% | 1.07% | 6.49% | -8.72% |
| Cc1nc(C)n(CC2CN(Cc3cccc(C(N)=O)c3)CCO2)n1 (configuration not stated) | -1.88% | -5.41% | 5.74% | -4.05% | -4.69% | 0% | 9.72% | -7.92% | 5.94% | 6.1% | 7.72% |
